Results reported in PubChem BioAssay.

The compounds below were run against Fibroblast growth factor 10 (Homo sapiens) (UniProt O15520) (assay: FGF10 binders on small-molecule microarrays, primary screen, biochemical, small-molecule microarray, 635 nm fluorescence (AID 1102)). Conditions: FGF10 binding, fluorescence 635 nm, higher = more signal.
Chain of Fibroblast growth factor 10 (Homo sapiens) (O15520 whole entry, looked up): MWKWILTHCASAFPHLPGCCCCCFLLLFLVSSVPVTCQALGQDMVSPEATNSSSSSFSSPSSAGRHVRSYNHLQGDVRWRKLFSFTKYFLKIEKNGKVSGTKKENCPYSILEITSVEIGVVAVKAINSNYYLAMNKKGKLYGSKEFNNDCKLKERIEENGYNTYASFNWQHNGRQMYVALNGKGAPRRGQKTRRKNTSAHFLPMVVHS

Row | SMILES | composite z-score
1 | COc1ccc(O[C@H]2C=C[C@@H](c3ccccc3)O[C@@H]2CON=CC[C@@H]2C=C[C@H](OC(C)=O)[C@@H](COC(C)=O)O2)cc1 | -0.0104
2 | CO[C@H]1COC(=O)CC=C[C@@H](C)[C@H](NS(=O)(=O)c2ccc(C)cc2)COC(=O)CCC[C@@H]1C | 0.366
3 | CON=CC[C@@H]1C=C[C@H](OC(C)=O)[C@@H](COC(C)=O)O1 | 0.277
4 | C=COC[C@@H]1CN2[C@@H](CC[C@@H](C)[C@@H]2c2ccc(Br)cc2)C(=O)O1 | -0.472
5 | O=C1[C@H]2[C@H]3[C@H](O)[C@H](O)CC(=NOCc4ccccc4)[C@@H]3CC[C@H]2C(=O)N1Cc1ccc2c(c1)OCO2 | 0.32
6 | COC(=O)NCC=Cc1nc(CCCO)co1 | 0.534
7 | CO[C@H]1COC(=O)CC=C[C@H](C)[C@@H](OC)COC(=O)[C@@H](C)COC(=O)CC=C[C@@H]1C | 0.902
8 | COC(=O)[C@@H]1CC[C@H](C)[C@@H](c2ccc(C)cc2)N1C(=O)c1ccc(C=NOC[C@@H](C)[C@H](OCc2ccccc2)C(C)C)cc1 | 0.532
9 | COC(=O)CC=C[C@@H](C)[C@@H](C=NO[C@@H]1O[C@H](COC(C)=O)[C@@H](OC(C)=O)[C@H](OC(C)=O)[C@H]1OC(C)=O)NS(=O)(=O)c1ccc(C)cc1 | 0.626
10 | CCOC(=O)[C@H](CC(C)C)NC(=O)CCC1CC(OC(=O)NCc2cccc3ccccc23)CC2(CCCC(COC(=O)NCCOc3ccccc3)O2)O1 (stereo not given in full) | 0.658
11 | COc1cccc([C@H]2Oc3ccc(OC)cc3C(=NO[C@@H](C)c3cn([C@H](CO)Cc4ccccc4)nn3)[C@@H]2O)c1 | 0.167
12 | COC(=O)CC=C[C@@H](C)[C@@H](C=NOC[C@H]1O[C@H](c2ccccc2)C=C[C@@H]1Oc1ccc(OC)cc1)NS(=O)(=O)c1ccc(C)cc1 | -0.858
13 | C=CC1=C[C@H](O)[C@@H]2O[C@@H]2C12OCCCO2 | 0.351
14 | COC(=O)CC=C[C@@H](C)[C@H](OCc1cccc(-c2ccccc2)c1)C1CCCCC1 | -0.127
15 | CC(C)CON=C1C[C@@H](O)[C@@H](O)[C@@H]2[C@@H]3C(=O)N(Cc4ccc5c(c4)OCO5)C(=O)[C@@H]3CC[C@H]12 | 1.14
16 | COc1ccc(O[C@H]2C=C[C@@H](c3ccccc3)O[C@@H]2CON=C(C)C)cc1 | -0.665
17 | COC(=O)CC=C[C@@H](C)[C@@H](C=NOC(C)CN1CCCc2nc(C)c(C)cc21)OC (stereo not given in full) | 0.407
18 | CC(C)(C)N1C(=O)[C@H]2[C@H]3[C@H](O)[C@H](O)CC(=NO[C@@H]4O[C@H](CO)[C@@H](O)[C@H](O)[C@H]4O)[C@H]3CC[C@H]2C1=O | 0.16
19 | C#CCCCON=C1C[C@@H](O)[C@@H](O)[C@@H]2[C@@H]3C(=O)N(C(C)(C)C)C(=O)[C@@H]3CC[C@H]12 | -0.165
20 | CCOC(=O)NN=C1C[C@@H](O)[C@@H](O)[C@@H]2[C@@H]3C(=O)N([C@@H](C)c4ccccc4)C(=O)[C@@H]3CC[C@H]12 | 0.225
21 | COC(=O)[C@@H]1CC[C@H](C)[C@@H](c2ccc(C)cc2)N1C(=O)c1ccc(C=NO[C@H](C)c2cn([C@H](CO)Cc3ccccc3)nn2)cc1 | 0.694
22 | CCOC(=O)CCN1C(=O)[C@H]2[C@H]3[C@H](O)[C@H](O)CC(=NNC(=O)OCc4ccccc4)[C@@H]3CC[C@H]2C1=O | 0.709
23 | CC(C)=CCCC(C)=CCON=C1C[C@@H](O)[C@@H](O)[C@@H]2[C@@H]3C(=O)N(c4ccc(F)cc4F)C(=O)[C@@H]3CC[C@@H]12 | 0.601
24 | CCc1cc2c(nc1CC)CCN(CCC(C)=NO[C@H](C)c1cn([C@H](CO)Cc3ccccc3)nn1)C2 | 0.0168
25 | COC(=O)[C@H](C)NC(=O)CCC1CC(OC(=O)NCCc2ccc(F)cc2)CC2(CCCC(COC(=O)NCCC(C)C)O2)O1 (stereo not given in full) | 0.866
26 | CCN1C(=O)[C@@H]2[C@H]3C(=CC[C@@H]2C1=O)C1(OCCCO1)[C@H]1O[C@H]1[C@H]3O | 1.39
27 | CCCNC(=O)OC[C@H]1O[C@H](CCON=C(C)CCN2CCc3nc(CC)c(CC)cc3C2)C=C[C@@H]1Oc1ccc(OC)cc1 | -0.423
28 | COc1cccc([C@H]2Oc3ccc(OC)cc3C(=NO[C@H](C)c3cn([C@H](CO)Cc4ccccc4)nn3)[C@@H]2O)c1 | 0.0546
29 | Cc1ccc(S(=O)(=O)n2c3ccccc3c3nnc(C(=O)c4ccccc4)nc32)cc1 | 0.328
30 | CCOC(=O)[C@H](Cc1ccccc1)NC(=O)CCC1CC(OC(=O)NCc2ccc3c(c2)OCO3)CC2(CCCC(COC(=O)NCCc3ccccc3OC)O2)O1 (stereo not given in full) | 0.977
